Screens (PubChem)
The sample as a whole holds a higher share of hits than the screen did.
Pf Dd2 growth: Plasmodium falciparum Dd2 growth inhibition; P. falciparum Dd2 growth, SYBR Green, 72 h; Potency, µM (doses to about 28.9 µM), for inactives: at the top dose activity, negative = inhibition, most hits filed as inhibitors; 120,000 compounds, 4.3% hits; active = well fitted inhibition curve with a large enough effect;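 note: plate controls were DMSO vehicle for no effect and reference drug for full effect; nearly all actives have a fitted effect of over 65% in size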
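Infected erythrocytes (Dd2, 0.3% parasitemia, 2.5% hematocrit final) are added to compound in RPMI-1640/Albumax II medium, grown 72 h at 37C in low oxygen, then lysed with saponin/Triton-X containing SYBR Green and read by fluorescence.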
* marks the source's active call; other numbers are inactive results; i = inactive; [ ] = remark or other dose. Potency is the fitted concentration of half-maximal effect.

SMILES | Pf Dd2 growth
O=C1NC2(CCCN([S+](=O)([O-])c3ccccc3)C2)Oc2ccccc21 (stereo not given) | 1%
CCOCC(=O)N1CCC2(CC1)NCCc1c2[nH]c2ccccc12 | i
CN(C)c1nc2c(c(=O)[nH]1)CCN(CCc1ccccc1)CC2 | -7%[5.79 µM]
CCN(CC)c1ccc(C(=O)N2CCC(n3cc(-c4nc(C)no4)nn3)CC2)cc1 | -15%
O=C1NCc2ccccc2CC12CCN(Cc1ccc(Oc3ccccc3)cc1)C2 (stereo not given) | 11µM*
COc1ccc(S(=O)(=O)N2CCC3(CC2)CC(CC(=O)N2CCCC2)CCO3)cc1 (stereo not given) | i
COc1ccc(NC(=O)CCC2CCCN(C(=O)c3ncoc3C)C2)c(C)c1 (stereo not given) | 31%
Cn1c(CCNC(=O)C2CCCN(C(=O)c3ccccc3)CCC(=O)NCC2)nc2ccccc21 (stereo not given) | 9%
Cc1nc(-c2ccco2)cc([C@H]2CN3CC[C@H]2C[C@@H]3CNC(=O)c2cccs2)n1 | 8.9µM*
COc1cc2c(cc1OCc1ccc(Cl)cc1)N(Cc1ccccc1)CC21CCN(C(C)=O)CC1 | i
CCOc1ccc2c(n1)CCN(C(=O)c1ccn(CC)n1)C2 | -22%
CCCNC(=O)[C@@H]1Cc2cn(Cc3nccn3C)c3cccc(c23)[C@H](CC(C)C)N1 | 10µM*
CC(NC(=O)C1CCN(C(=O)c2ncn3c2COC(c2ccccc2)C3)CC1)c1ccc(F)cc1 (stereo not given) | i
O=C1NC2(CCCN(Cc3ccncc3)C2)Oc2ccccc21 (stereo not given) | -21%[44.1 µM]
COc1ccccc1Nc1c2c(nc3ccc(NC(=O)c4cccc(F)c4)cc13)CCCC2 | 3.2µM*
COc1ccccc1C(=O)N1CCC2(CC1)c1nccn1-c1ccccc1CN2C | i[5.79 µM]
CCn1ccnc1CN1CC[C@H](N2CCN(C)CC2)[C@H](CCC(=O)O)C1 | 10%
COCCNC(=O)[C@H]1CN2CCC1C[C@@H]2Cn1cc(-c2cccc(N)c2)nn1 (stereo not given in full) | -9%[44.1 µM]
COc1ccc(C(=O)N2CCOCC3(CN(Cc4cc(F)cc(F)c4)C3)C2)c(OC)n1 | i
OCC1(CN2CCCC2)CCN(Cc2ccc3ccccc3c2)CC1 | 6.3µM*
CCc1nc(-c2c3n(c(=O)n(CC(=O)NCc4cccs4)c2=O)CCCCC3)no1 | 16%
O=C(NC1CC1)c1ccc(Cn2c(SCc3ccccc3F)nc3cccnc32)cc1 | -4%
CC(C)CN1CCN(c2ccc(Cl)nn2)C(=O)C1 | -5%[44.1 µM]
O=C(Nc1cccc(F)c1)N1CCc2c(nc3cc(-c4ccccc4Cl)[nH]n3c2=O)C1 | i
Cc1nc(C)c(C(=O)N2CCCn3cc(-c4ccccc4F)nc32)s1 | -27%
SMILES | Pf Dd2 growth
Cc1ccc(C2=NC3(CCN(C(=O)c4ccccc4C)CC3)ON2)cc1 | 6.3µM*
N#Cc1ccc(CN2CCC3(Cc4ccccc4CNC3=O)C2)cc1 (stereo not given) | 5%
COCC(=O)N1CC[C@H](c2nnc(C(C)(C)C)o2)C1 | 13%[44.1 µM]
CN(c1ccccc1)S(=O)(=O)c1ccc(NC(=O)c2nc(S(C)(=O)=O)ncc2Cl)cc1 | 15%[5.79 µM]
CC(C)c1nc2c(c(-c3ccc(O)cc3)n1)CCN(CC1CCCCC1)CC2 | 1.1µM*
CC(C)CNC(=O)N1[C@@H]2CC[C@H]1CC(NC(=O)c1ccc(F)cc1)C2 (stereo not given in full) | i
CNCc1ccc(C(F)(F)F)cc1 | -1%[44.1 µM]
CCC(CC)c1cc([C@H]2CN3CC[C@H]2C[C@@H]3CNC2CCN(C(C)=O)CC2)nc(-c2ccncc2)n1 | 4.5µM*
CCOc1ccc(CN2C(=O)c3ccccc3Sc3ccc(C(=O)N4CCN(C)CC4)cc32)cc1 | 0.13µM*
CNC(=O)N1CCC(C2CCN(C(=O)c3cc(C)n(CCOC)c3C)C2)CC1 (stereo not given) | -26%
Cc1ccc2nc(N(Cc3cccnc3)C(=O)Cc3ccccc3)sc2c1 | 5µM*
CCN(CC1CCCO1)C(=O)c1ccccc1OC1CCN(C(=O)c2cccnc2)CC1 (stereo not given) | -22%
CC(C)(C)c1ccc(NC(=O)OC[C@H]2C[C@@H]3CCN2C[C@@H]3c2cc(C3CCCC3)nc(-c3ccncc3)n2)cc1 | 1µM*
COc1ccc(CC(=O)Nc2ccc([C@@H](O)[C@H]3COCC(=O)N3Cc3ccccc3F)cc2)cc1 | -6%
O=C(NCCCN1CCOCC1)c1ccc2c(c1)N(Cc1ccccc1)C(=O)c1ccccc1S2 | i
OCc1cccc(-c2ccc3ncc(Nc4cccc(C(F)(F)F)c4)n3n2)c1 | -20%[44.1 µM]
CNC(=O)[C@@H]1CN(C(=O)Cn2nc(C(F)(F)F)cc2C)C[C@H]1c1n[nH]c(C)n1 | 25%
CC(C)Cn1nc2n(c1=O)CCN(S(=O)(=O)Cc1ccccc1)CC2 | 3%
COc1ccc(-c2noc([C@@H](C)NS(=O)(=O)c3ccccc3)c2C(=O)O)cc1 | 12%[44.1 µM]
C[S+](=O)([O-])N1CCC2(CC(=O)Nc3ccccc3N2)C1 (stereo not given) | 13%
Cc1cccc(CNc2ccc3nnc(C)n3n2)c1 | i
Cc1ccc(-c2nc3ccccn3c2Nc2ccc3c(c2)OCO3)cc1 | 41%[0.594 µM]
CC1=Nc2cc(C(=O)N3CCCCC3)ccc2Sc2ccc(C)cc21 | i
COC(=O)CNC(=O)N1CCCCC1c1nc(CCOc2ccc(F)cc2)no1 (stereo not given) | 1%
CCCCc1cn(CC2CCN(C(=O)c3ccco3)CC2)nn1 | -15%
SMILES | Pf Dd2 growth
COc1ccc(F)c(CN2CCCC(O)(CN3CCC(C(N)=O)CC3)C2=O)c1 (stereo not given) | -9%
COc1ccccc1NC(=O)c1sc2nc3c(cc2c1N)CCCCCC3 | i
CC(C)c1ccc(NC(=O)Cn2cc(S(=O)(=O)N3CCN(c4ccccc4F)CC3)c3ccccc3c2=O)cc1 | 10µM*
CCS(=O)(=O)c1ccccc1C(=O)N(Cc1cccnc1)c1nc2cc(C)c(C)cc2s1 | -1%
COc1cccc(-c2nc(SCc3ccc(C)cc3)n3[nH]c(=O)cc3n2)c1 | i
Cc1nc(C2CCCC2)cc([C@H]2CN3CC[C@H]2C[C@@H]3CNC(=O)CCCC(=O)O)n1 | i
CCC1=Nc2cc(C(=O)NCc3ccc(F)cc3)ccc2Sc2ccc(C)cc21 | 5.6µM*
CCC(CC)c1cc([C@H]2CN3CC[C@H]2C[C@@H]3CNC(=O)c2ccc(N(C)C)cc2)nc(-c2ccncc2)n1 | -16%
COC1CN(c2cccc(F)c2)C12CCN(C(=O)CC1CCCCC1)CC2 (stereo not given) | 8.9µM*
CC(=O)N[C@@H]1CN(C(=O)c2[nH]c3c(C)ccc(C)c3c2C)C[C@H]1C(C)C | -26%
COc1cccc(CCC2CCCN(C3CCN(Cc4cccnc4)CC3)C2)c1 (stereo not given) | 8.9µM*
Cc1nc(-c2ccccc2Br)cc([C@H]2CN3CC[C@H]2C[C@@H]3CNC(=O)c2cccs2)n1 | -21%
CCn1c(C2CCN(S(=O)(=O)c3ccc(OC)cc3)CC2)nn(C)c1=O | 5%
CNC(=O)c1cc(-c2cnn(C)c2C)cc2c1OCCN2Cc1cccnc1 | i
COCCN1C(=O)CC[C@]2(C(=O)N3CCCCCC3)CCCC[C@@H]12 | -10%
C#CCNC(=O)[C@@H]1Cc2cn(Cc3ccncc3)c3cccc(c23)[C@H](CC(C)C)N1 | 10µM*
